The values below come from PubChem BioAssay (EPA / NIEHS).

Inconclusive results are not listed. The source made the active and inactive calls. How the source made its calls, unless noted: active means hit-call score of the fitted dose curve at least 0.9, where 1 is the maximum; inactive means score below 0.9.

Test [1] is described as follows: ATG_TAL_CIS: Attagene CIS-FACTORIAL HepG2 Assay for human TAL Basal Promoter (AID 2282966).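 Further: background control endpoint measuring basal TAL promoter reporter mRNA not a specific factor.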 The following applies: HepG2 Attagene cis-factorial TAL promoter reporter; actives raise or lower the signal. In short, it runs like this: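 Steps: transfect HepG2 with multiple reporter transcription units; dose 24 h; isolate RNA, reverse-transcribe, PCR-amplify, label with 6-FAM, digest with HpaI; resolve by capillary electrophoresis. Bidirectional fitting against DMSO baseline.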

The nature of test [2]: ATG_TGFb_CIS: Attagene CIS-FACTORIAL HepG2 Assay for human Transforming Growth Factor (TGF) (AID 2282967). The following applies: HepG2 Attagene CIS TGFb reporter, mRNA transcription; actives raise or lower the signal. In short, it runs like this:
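Multiplexed cis-reporter HepG2 system, 24 h treatment; mRNA induction read by fluorescence after RT-PCR and CE; DMSO negative control, bidirectional curve fitting.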

The target of test [3] is X-box-binding protein 1 (Homo sapiens) (UniProt P17861). Description: ATG_Xbp1_CIS: Attagene CIS-FACTORIAL HepG2 Assay for human X-box Binding Protein 1 (XBP1) (AID 2282972). As to conditions: HepG2 XBP1 cis-element reporter, Attagene multiplex; actives raise or lower the signal. The procedure, abridged:
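HepG2 cells transiently transfected with cis-regulated multiple reporter transcription units; endogenous transcription factor activity measured 24 hours after chemical dosing. Reporter mRNA quantified by RT-PCR, 6-FAM primer extension, HpaI digestion and capillary electrophoresis; bidirectional fitting versus DMSO.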

The target of test [4] is Oxysterols receptor LXR-alpha (Homo sapiens) (UniProt Q13133). Description: ATG_LXRa_TRANS: Attagene TRANS-FACTORIAL HepG2 Assay for human Liver X Receptor alpha (LXRa) (AID 2282980; active means hit-call score of the fitted dose curve at least 0.9, where 1 is the maximum). The following applies: HepG2 Attagene TRANS reporter, LXRa transactivation. The procedure, abridged: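 In this multiplexed TRANS system, compounds act on HepG2 cells carrying GAL4-UAS reporter units and a receptor-GAL4 fusion for 24 h. Induced reporter RNA is amplified, fluorescently labelled and sized by capillary electrophoresis, with DMSO as baseline.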

Test [5] has as its target Oxysterols receptor LXR-beta (Homo sapiens) (UniProt P55055). Description: ATG_LXRb_TRANS: Attagene TRANS-FACTORIAL HepG2 Assay for human Liver X Receptor beta (LXRb) (AID 2282981; active means hit-call score of the fitted dose curve at least 0.9, where 1 is the maximum). As to conditions: HepG2 Attagene TRANS GAL4-LXRb reporter, mRNA. In short, it runs like this:
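Gain-of-signal mRNA reporter endpoint, DMSO as negative control. Transiently transfected HepG2 cells carrying the NR-Gal4 chimera and GAL4-UAS reporter units were treated 24 h; transcripts quantified by RT-PCR and capillary electrophoresis fluorescence.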

Test [6] has as its target Hepatocyte nuclear factor 4-alpha (Homo sapiens) (UniProt P41235). Description: ATG_HNF4a_TRANS: Attagene TRANS-FACTORIAL HepG2 Assay for human Hepatocyte Nuclear Factor 4 alpha (HNF4a) (AID 2282982; active means hit-call score of the fitted dose curve at least 0.9, where 1 is the maximum). As to conditions: HepG2 HNF4a transactivation reporter, mRNA readout. The procedure, abridged:
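Gain-of-signal mRNA induction, relative to DMSO vehicle, was read after 24 h compound treatment of HepG2 cells bearing transfected GAL4-UAS reporters. Detection used RT-PCR, 6-FAM primer extension and capillary electrophoresis.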

Test [7] can be described thus: ATG_M_06_TRANS: Attagene TRANS-FACTORIAL HepG2 Assay for M06 Transcription Factor (Internal Marker) (AID 2282983; active means hit-call score of the fitted dose curve at least 0.9, where 1 is the maximum). The following applies: HepG2 Attagene TRANS M06 internal marker reporter. The procedure, abridged:
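Internal-marker background readout from a multiplexed TRANS reporter system in HepG2; 24 h dosing; mRNA induction quantified by RT-PCR plus capillary electrophoresis fluorescence; DMSO as negative control and baseline.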

In test [8] the target is Nuclear receptor subfamily 4 group A member 2 (Homo sapiens) (UniProt P43354). Description: ATG_NURR1_TRANS: Attagene TRANS-FACTORIAL HepG2 Assay for human Nuclear Receptor Related Protein 1 (NURR1) (AID 2282985; active means hit-call score of the fitted dose curve at least 0.9, where 1 is the maximum). The following applies: HepG2 Attagene TRANS reporter, mRNA readout. In short, it runs like this: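 HepG2 / transient MRTU transfection / 24 h compound exposure / RT-PCR + CE fluorescence of reporter mRNA / gain-of-signal vs DMSO.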

Test [9] concerns the target Transcriptional activator Myb (Homo sapiens) (UniProt P10242). Description: ATG_Myb_CIS: Attagene CIS-FACTORIAL HepG2 Assay for human Myeloblastosis (Myb) Proto-Oncogene Transcription Factor (AID 2282986). As to conditions: HepG2 Attagene CIS-FACTORIAL Myb reporter transcription; actives raise or lower the signal. In short, it runs like this:
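HepG2, transient MRTU transfection (cis-element promoters, endogenous TF activity), 24 h compound exposure. Readout: reporter mRNA via RT-PCR, 6-FAM labeling, HpaI digest, capillary electrophoresis. Gain/loss fit vs DMSO.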

For test [10], the target named is Nuclear respiratory factor 1 (Homo sapiens) (UniProt Q16656). Description: ATG_NRF1_CIS: Attagene CIS-FACTORIAL HepG2 Assay for human Nuclear Respiratory Factor 1 (NRF1) Orphan Gene (AID 2282987). The following applies: HepG2 NRF1 cis-element reporter, Attagene multiplex; actives raise or lower the signal. In short, it runs like this:
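Endogenous NRF1-driven reporter transcription measured in transiently transfected human HepG2 liver cells. Readout: reporter mRNA by RT-PCR and capillary electrophoresis with fluorescence detection, 24 h post-dosing. Gain or loss of signal fitted relative to DMSO baseline.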

For test [11], the target named is Nuclear receptor subfamily 1 group I member 3 (Homo sapiens) (UniProt Q14994). Description: ATG_CAR_TRANS: Attagene TRANS-FACTORIAL HepG2 Assay for human Constitutive Androstane Receptor (CAR) (AID 2282969; active means hit-call score of the fitted dose curve at least 0.9, where 1 is the maximum;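 further: activators raise reporter mRNA above DMSO so AC50 marks induction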). The following applies: HepG2 Attagene TRANS-FACTORIAL CAR reporter. In short, it runs like this:
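HepG2 cells transiently transfected with GAL4-UAS reporter units; TRANS format reads activity of exogenous chimeric NR-Gal4 protein. After 24 h dosing, reporter mRNA quantified by RT-PCR, 6-FAM labelling and capillary electrophoresis; gain of signal fitted against DMSO.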

Test [12] deals with Glucocorticoid receptor (Homo sapiens) (UniProt P04150). Description: ATG_GR_TRANS: Attagene TRANS-FACTORIAL HepG2 Assay for human Glucocorticoid Receptor (GR) (AID 2282978; active means hit-call score of the fitted dose curve at least 0.9, where 1 is the maximum;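 further: activators score as hits since higher reporter transcript over DMSO is fitted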). As to conditions: HepG2 Attagene TRANS GR reporter, mRNA transcription. In short, it runs like this: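 Transient MRTU transfection of HepG2 (GAL4-UAS reporters, exogenous NR-GAL4 chimeras), 24 h dosing. Readout: reporter transcript via RT-PCR + capillary electrophoresis fluorescence. Positive direction vs DMSO baseline.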

Test [13] in a line: ATG_M_32_TRANS: Attagene TRANS-FACTORIAL HepG2 Assay for M32 Transcription Factor (Internal Marker) (AID 2282984; active means hit-call score of the fitted dose curve at least 0.9, where 1 is the maximum;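 further: transcript level of a background control reporter unit measured by RT-PCR and capillary electrophoresis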). The following applies: HepG2 Attagene TRANS M32 internal marker reporter. In short, it runs like this:
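Capillary electrophoresis of 6-FAM-labelled reporter fragments gives the signal; data fitted for gain over DMSO negative control. Source: HepG2 cells bearing transient multiple reporter transcription units, 24 h exposure.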

Test [14] can be described thus: ATG_NFI_CIS: Attagene CIS-FACTORIAL HepG2 Assay for human Nuclear Factor I (NFI) (AID 2282989). As to conditions: HepG2 cis-regulatory reporter, NFI response element transcription; actives raise or lower the signal. The procedure, abridged:
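Multiplexed cis-reporter system in human HepG2 cells reports native TF activity as reporter mRNA induction 24 h post-dose. Fragments labelled with 6-FAM, HpaI-digested and resolved by capillary electrophoresis; activity fitted both directions versus DMSO.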

Test [15] can be described thus: ATG_M_19_TRANS: Attagene TRANS-FACTORIAL HepG2 Assay for M19 Transcription Factor (Internal Marker) (AID 2282974; active means hit-call score of the fitted dose curve at least 0.9, where 1 is the maximum). As to conditions: HepG2 Attagene TRANS-FACTORIAL M19 internal marker reporter. The procedure, abridged: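 24 h chemical exposure of transiently transfected HepG2 (MRTU library). RNA → oligo(dT) RT → PCR → 6-FAM labelling → HpaI cut → CE fluorescence. Positive-direction fit vs DMSO baseline; background internal-marker readout.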

Test [16] deals with Bile acid receptor (Homo sapiens) (UniProt Q96RI1). Description: ATG_FXR_TRANS: Attagene TRANS-FACTORIAL HepG2 Assay for Farnesoid X Receptor (FXR) (AID 2282979; active means hit-call score of the fitted dose curve at least 0.9, where 1 is the maximum;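 further: hits raise reporter mRNA above DMSO so AC50 marks FXR activation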). As to conditions: HepG2 Attagene TRANS FXR-GAL4 reporter transcription. In short, it runs like this: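 After 24 h chemical treatment of transfected HepG2 cells, GAL4-UAS reporter transcripts driven by an exogenous FXR-GAL4 fusion were measured by RT-PCR and capillary electrophoresis. Increases over DMSO were fitted.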

For test [17], the target named is Steroid hormone receptor ERR1 (Homo sapiens) (UniProt P11474). Description: ATG_ERRa_TRANS: Attagene TRANS-FACTORIAL HepG2 Assay for human Estrogen-Related Receptor alpha (ERRa) (AID 2282971; active means hit-call score of the fitted dose curve at least 0.9, where 1 is the maximum). As to conditions: HepG2 Attagene TRANS reporter, ERRa transactivation. In short, it runs like this: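 Signal gain relative to DMSO for an ERRa-Gal4 chimeric receptor, read as reporter mRNA by RT-PCR/capillary electrophoresis. Human HepG2 liver cells, transient multiplex reporter transfection, 24 h chemical exposure.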

A short description of test [18]: ATG_GAL4_TRANS: Attagene TRANS-FACTORIAL HepG2 Assay for GAL4 (Internal Marker) (AID 2282976; active means hit-call score of the fitted dose curve at least 0.9, where 1 is the maximum). As to conditions: HepG2 Attagene TRANS GAL4 internal marker reporter. The procedure, abridged: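 Liver HepG2 line bearing multiplexed GAL4-UAS reporter constructs; 24 h chemical treatment. Transcripts were quantified as fluorescent fragments on capillary electrophoresis after RT-PCR and HpaI cut, with activity fitted upward from DMSO.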

In test [19] the target is Estrogen-related receptor gamma (Homo sapiens) (UniProt P62508). Description: ATG_ERRg_TRANS: Attagene TRANS-FACTORIAL HepG2 Assay for human Estrogen-Related Receptor gamma (ERRg) (AID 2282977; active means hit-call score of the fitted dose curve at least 0.9, where 1 is the maximum;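 further: hits increase reporter signal over DMSO so potencies reflect activators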). The following applies: HepG2 Attagene TRANS reporter, ERRg transactivation. In short, it runs like this: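 HepG2 cells transiently transfected with multiplexed GAL4-UAS reporter units and chimeric NR-Gal4 constructs were exposed to test chemicals for 24 h. Reporter mRNA was measured by RT-PCR, 6-FAM primer extension, HpaI digestion and capillary electrophoresis; gain-of-signal versus DMSO.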

Sequence of Nuclear receptor subfamily 1 group I member 3 (Homo sapiens) (Q14994 whole entry, looked up, the tested form may be a part): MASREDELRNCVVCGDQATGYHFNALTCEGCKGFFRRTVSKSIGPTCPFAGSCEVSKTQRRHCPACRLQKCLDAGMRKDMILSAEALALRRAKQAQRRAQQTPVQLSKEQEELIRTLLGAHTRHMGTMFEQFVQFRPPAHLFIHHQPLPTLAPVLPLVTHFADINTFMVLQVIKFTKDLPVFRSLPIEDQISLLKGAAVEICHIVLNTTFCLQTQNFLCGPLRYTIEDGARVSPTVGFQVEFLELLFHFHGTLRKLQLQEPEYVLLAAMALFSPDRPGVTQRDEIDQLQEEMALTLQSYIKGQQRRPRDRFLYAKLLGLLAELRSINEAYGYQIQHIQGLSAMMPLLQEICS
Sequence of Nuclear respiratory factor 1 (Homo sapiens) (Q16656 whole entry, looked up): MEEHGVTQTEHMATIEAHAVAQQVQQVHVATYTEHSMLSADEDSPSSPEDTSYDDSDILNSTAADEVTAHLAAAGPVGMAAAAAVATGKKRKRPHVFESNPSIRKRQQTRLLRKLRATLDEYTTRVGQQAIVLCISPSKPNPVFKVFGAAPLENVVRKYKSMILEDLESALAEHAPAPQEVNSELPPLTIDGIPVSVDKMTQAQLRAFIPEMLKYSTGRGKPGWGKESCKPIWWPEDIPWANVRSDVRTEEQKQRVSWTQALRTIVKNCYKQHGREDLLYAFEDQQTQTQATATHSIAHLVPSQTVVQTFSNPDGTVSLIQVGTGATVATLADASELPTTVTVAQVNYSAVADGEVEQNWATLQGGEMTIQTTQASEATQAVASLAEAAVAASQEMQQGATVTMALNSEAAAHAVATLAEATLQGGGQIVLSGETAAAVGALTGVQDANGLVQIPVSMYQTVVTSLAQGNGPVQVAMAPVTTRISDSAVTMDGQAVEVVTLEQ
Sequence of Hepatocyte nuclear factor 4-alpha (Homo sapiens) (P41235 whole entry, looked up, the tested form may be a part): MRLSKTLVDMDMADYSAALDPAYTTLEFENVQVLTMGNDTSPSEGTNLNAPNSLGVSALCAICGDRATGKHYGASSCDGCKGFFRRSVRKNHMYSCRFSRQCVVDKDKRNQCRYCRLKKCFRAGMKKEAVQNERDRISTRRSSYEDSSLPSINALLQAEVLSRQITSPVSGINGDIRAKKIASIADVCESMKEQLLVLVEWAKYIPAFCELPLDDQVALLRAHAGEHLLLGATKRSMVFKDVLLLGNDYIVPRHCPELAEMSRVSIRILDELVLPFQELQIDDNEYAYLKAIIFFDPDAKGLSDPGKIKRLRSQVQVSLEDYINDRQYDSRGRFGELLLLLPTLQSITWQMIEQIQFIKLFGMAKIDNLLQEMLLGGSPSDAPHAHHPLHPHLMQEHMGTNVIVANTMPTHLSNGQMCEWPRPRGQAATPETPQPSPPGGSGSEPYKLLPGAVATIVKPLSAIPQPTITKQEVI
Sequence of Transcriptional activator Myb (Homo sapiens) (P10242 whole entry, looked up): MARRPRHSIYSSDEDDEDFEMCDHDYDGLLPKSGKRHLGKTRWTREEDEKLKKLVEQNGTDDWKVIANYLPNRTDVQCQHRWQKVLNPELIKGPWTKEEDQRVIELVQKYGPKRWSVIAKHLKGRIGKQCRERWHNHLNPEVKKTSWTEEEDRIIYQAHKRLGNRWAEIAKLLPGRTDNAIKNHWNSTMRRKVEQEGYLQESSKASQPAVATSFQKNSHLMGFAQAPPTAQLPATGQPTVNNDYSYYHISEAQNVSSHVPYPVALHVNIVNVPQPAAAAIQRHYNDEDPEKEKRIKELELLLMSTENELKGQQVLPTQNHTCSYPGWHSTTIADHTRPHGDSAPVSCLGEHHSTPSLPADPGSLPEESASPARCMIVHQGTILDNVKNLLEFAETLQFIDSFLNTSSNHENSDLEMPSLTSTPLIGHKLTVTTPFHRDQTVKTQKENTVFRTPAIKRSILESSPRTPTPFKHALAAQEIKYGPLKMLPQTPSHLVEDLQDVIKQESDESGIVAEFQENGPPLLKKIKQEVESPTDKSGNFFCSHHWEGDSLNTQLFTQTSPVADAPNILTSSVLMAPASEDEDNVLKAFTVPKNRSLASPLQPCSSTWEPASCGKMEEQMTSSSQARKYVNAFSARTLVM
Sequence of X-box-binding protein 1 (Homo sapiens) (P17861 whole entry, looked up): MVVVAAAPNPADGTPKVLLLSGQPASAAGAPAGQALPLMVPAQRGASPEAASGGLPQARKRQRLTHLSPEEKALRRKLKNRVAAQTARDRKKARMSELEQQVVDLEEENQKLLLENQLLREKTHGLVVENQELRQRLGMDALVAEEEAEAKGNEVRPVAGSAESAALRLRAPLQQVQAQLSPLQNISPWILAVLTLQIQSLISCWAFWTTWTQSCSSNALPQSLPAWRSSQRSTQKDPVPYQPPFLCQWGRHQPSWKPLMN
Sequence of Oxysterols receptor LXR-alpha (Homo sapiens) (Q13133 whole entry, looked up, the tested form may be a part): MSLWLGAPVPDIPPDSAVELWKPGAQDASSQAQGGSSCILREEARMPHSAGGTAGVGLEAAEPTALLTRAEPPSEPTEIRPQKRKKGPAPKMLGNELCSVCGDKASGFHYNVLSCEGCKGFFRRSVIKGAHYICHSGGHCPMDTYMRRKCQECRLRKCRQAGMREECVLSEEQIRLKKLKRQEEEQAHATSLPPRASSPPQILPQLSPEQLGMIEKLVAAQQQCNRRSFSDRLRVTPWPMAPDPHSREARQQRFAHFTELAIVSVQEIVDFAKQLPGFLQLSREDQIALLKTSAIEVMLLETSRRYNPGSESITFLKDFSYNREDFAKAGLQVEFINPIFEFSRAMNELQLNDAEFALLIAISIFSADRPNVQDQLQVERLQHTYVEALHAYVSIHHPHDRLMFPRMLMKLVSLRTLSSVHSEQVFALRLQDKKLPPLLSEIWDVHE
Sequence of Nuclear receptor subfamily 4 group A member 2 (Homo sapiens) (P43354 whole entry, looked up): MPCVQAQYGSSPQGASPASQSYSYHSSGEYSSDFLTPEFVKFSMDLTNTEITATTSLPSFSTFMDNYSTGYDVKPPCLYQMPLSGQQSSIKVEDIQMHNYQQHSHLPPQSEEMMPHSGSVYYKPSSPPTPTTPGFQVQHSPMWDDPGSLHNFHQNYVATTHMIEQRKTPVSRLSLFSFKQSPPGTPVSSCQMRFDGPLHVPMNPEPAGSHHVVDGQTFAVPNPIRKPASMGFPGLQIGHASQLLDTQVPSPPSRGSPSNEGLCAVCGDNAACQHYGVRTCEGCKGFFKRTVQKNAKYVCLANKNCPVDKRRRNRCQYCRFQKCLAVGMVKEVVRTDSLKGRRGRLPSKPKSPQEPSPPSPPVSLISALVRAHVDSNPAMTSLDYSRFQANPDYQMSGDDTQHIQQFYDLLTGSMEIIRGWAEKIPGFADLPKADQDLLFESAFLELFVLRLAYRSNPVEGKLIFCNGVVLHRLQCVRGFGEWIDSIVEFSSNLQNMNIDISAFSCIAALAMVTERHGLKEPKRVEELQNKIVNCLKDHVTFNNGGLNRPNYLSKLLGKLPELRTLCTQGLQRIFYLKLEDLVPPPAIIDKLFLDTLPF
Sequence of Oxysterols receptor LXR-beta (Homo sapiens) (P55055 whole entry, looked up, the tested form may be a part): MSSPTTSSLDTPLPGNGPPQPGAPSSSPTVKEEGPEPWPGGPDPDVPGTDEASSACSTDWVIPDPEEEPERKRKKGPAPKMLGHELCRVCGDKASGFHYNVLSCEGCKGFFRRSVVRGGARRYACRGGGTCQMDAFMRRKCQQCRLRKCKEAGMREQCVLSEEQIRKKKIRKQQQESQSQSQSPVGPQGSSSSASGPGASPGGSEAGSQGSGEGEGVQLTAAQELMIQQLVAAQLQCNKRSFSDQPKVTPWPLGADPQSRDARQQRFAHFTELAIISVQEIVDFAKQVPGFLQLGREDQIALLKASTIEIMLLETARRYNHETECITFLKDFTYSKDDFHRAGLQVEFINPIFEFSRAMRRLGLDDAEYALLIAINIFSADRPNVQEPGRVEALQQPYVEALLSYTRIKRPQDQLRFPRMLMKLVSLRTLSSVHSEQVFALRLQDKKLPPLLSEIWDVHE
Sequence of Glucocorticoid receptor (Homo sapiens) (P04150 whole entry, looked up, the tested form may be a part): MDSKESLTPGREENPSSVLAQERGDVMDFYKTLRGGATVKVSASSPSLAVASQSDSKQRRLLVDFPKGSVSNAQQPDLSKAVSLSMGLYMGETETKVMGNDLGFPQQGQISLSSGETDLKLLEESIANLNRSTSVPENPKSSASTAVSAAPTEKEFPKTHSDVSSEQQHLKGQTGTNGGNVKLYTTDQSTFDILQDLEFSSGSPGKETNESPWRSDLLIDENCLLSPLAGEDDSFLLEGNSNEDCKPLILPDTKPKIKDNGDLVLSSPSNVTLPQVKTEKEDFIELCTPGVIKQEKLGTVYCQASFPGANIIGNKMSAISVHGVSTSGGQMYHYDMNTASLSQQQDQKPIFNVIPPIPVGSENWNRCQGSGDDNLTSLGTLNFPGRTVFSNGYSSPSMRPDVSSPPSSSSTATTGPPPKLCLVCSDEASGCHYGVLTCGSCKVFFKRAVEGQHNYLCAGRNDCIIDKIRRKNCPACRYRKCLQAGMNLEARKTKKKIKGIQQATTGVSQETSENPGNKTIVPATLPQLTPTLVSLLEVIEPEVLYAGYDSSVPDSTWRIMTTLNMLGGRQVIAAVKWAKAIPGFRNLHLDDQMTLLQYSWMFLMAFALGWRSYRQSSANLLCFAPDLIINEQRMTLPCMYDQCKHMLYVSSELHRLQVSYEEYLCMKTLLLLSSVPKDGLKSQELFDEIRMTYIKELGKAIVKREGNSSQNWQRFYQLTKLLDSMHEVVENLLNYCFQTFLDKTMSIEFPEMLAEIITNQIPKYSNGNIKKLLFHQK
Sequence of Bile acid receptor (Homo sapiens) (Q96RI1 whole entry, looked up, the tested form may be a part): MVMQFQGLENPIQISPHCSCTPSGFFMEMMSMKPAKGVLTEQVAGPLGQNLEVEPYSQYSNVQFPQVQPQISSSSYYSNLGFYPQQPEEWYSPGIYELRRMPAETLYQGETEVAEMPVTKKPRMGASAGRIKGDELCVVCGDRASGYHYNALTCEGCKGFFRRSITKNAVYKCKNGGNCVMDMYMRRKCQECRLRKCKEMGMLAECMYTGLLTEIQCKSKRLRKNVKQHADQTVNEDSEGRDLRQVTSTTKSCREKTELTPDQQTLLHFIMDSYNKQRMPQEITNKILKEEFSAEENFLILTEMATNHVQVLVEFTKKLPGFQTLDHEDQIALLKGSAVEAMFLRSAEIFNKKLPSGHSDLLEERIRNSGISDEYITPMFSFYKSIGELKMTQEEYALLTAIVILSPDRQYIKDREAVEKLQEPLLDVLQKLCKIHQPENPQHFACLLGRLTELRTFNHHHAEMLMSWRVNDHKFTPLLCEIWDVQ

For `OCCc1ccccc1`, the outcome in test [1], in test [2], in [3], in [4], in test [5] and in test [6] was inactive. For the same molecule, the molecule was called inactive in test [7], in [8], in test [9] and in [10].
Take `CC(CN=Cc1ccccc1O)N=Cc1ccccc1O` (configuration not stated): the concentration at half-maximal activity (AC50) is 25.9 µM (active) in test [1] and 55.3 µM (active) in test [10]. Further, the outcome in test [2], in test [11], in test [3], in test [12], in test [4] and in test [7] was inactive. In addition, the molecule was classed as inactive in test [13], in [8], in test [9] and in [14].
On to `CCCCCCCCCC(=O)OC`, for which the call in [1], in [2], in test [3], in test [15], in test [6] and in [9] was inactive. Further, the result in test [10] was inactive.
Regarding `C=Cc1ccc(C(C)(C)C)cc1`, the molecule was called inactive in test [1], in test [2], in [11], in test [15], in test [16] and in test [8]. Further, the outcome in [9], in [10] and in [14] was inactive.
Take `CC(=O)OCCCc1ccccc1`: the result in test [1], in test [2], in [17], in [3], in [15] and in [18] was inactive. Further, the result in test [19], in test [4], in [13], in test [9], in test [10] and in test [14] was inactive.
`Nc1ccc2c(O)cc(S(=O)(=O)O)cc2c1`: the molecule was called inactive in test [1], in [2], in test [3], in test [4], in test [6] and in test [7]. Also, the result in test [8], in test [9], in test [10] and in test [14] was inactive.
For the molecule `CCc1ccc(O)c(OC)c1`, the result in test [1], in test [2], in [11], in [3], in test [15] and in [4] was inactive. The call in test [7], in [8], in test [9], in [10] and in test [14] was inactive.
For `CC(C)C[C@H](NC(=O)OCC1c2ccccc2-c2ccccc21)C(=O)O`, the result in test [1], in test [2], in test [11], in test [3], in [15] and in [16] was inactive. For the same molecule, the call in [4], in [5], in test [6], in test [7], in [9] and in [10] was inactive. Besides, in [14], the outcome was inactive.
Take `CCCCCCC(C)(C)S`: the result in [1], in [2], in [11], in test [3], in test [12] and in [4] was inactive. Also, the call in test [5], in test [7], in test [13], in test [8], in test [9] and in test [10] was inactive. For the same molecule, the outcome in [14] was inactive.

Usually AC50 stands for the concentration giving half of the maximal activity seen.
